# Reference: PubChem BioAssay (NCI)
# This is part of a sample that, as a whole, favours compounds with a hit. Of some 79,000 tested, about 15% had one in any assay. Unmarked numbers belong to inactive results. Calls of active or inactive are those of the source. No stated cut-off is given here; in the data, active means growth inhibition above about 70%; inactive means the rest.
# What was measured:
# [1] = NCI Yeast Anticancer Drug Screen. Data for the rad50 strain (AID 155);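 further: 0% = growth of vehicle-only cultures of the same strain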; details: S. cerevisiae rad50 strain growth inhibition, active compounds read high
# How it was run: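 Readout: growth inhibition relative to vehicle-treated cultures. Compound exposure was carried out in a genetically defined yeast strain deficient in DNA damage repair.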
# [2] = NCI Yeast Anticancer Drug Screen. Data for the mec2-1 strain (AID 157); details: S. cerevisiae mec2-1 strain, active compounds read high
# How it was run: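 Strain: mec2-1 (DNA repair/cell cycle alteration). Compound exposure, then growth measured; inhibition expressed relative to vehicle.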
# [3] = NCI Yeast Anticancer Drug Screen. Data for the sgs1 mgt1 strain (AID 161);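 further: 0% = growth of cultures given vehicle only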; details: S. cerevisiae sgs1 mgt1 strain, active compounds read high
# How it was run: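 Mutant yeast exposed to compound; growth scored against vehicle-only wells.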
# [4] = NCI Yeast Anticancer Drug Screen. Data for the cln2 rad14 strain (AID 165);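 further: 0% = growth equal to vehicle treated cultures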; details: S. cerevisiae cln2 rad14 strain, active compounds read high
# How it was run: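 Compounds are applied to the cln2 rad14 yeast strain, and growth is then compared with that of vehicle-treated cultures to give inhibition.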
# [5] = NCI Yeast Anticancer Drug Screen. Data for the bub3 strain (AID 167); details: S. cerevisiae bub3 mutant strain, active compounds read high
# How it was run: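 Readout: yeast growth inhibition, expressed relative to vehicle-only wells. The test organism is a mutant strain from a panel with lesions in DNA repair or checkpoint genes.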
# [6] = NCI Yeast Anticancer Drug Screen. Data for the mlh1 rad18 strain (AID 175); details: S. cerevisiae mlh1 rad18 strain growth inhibition, active compounds read high
# How it was run: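 Read-out is yeast growth inhibition, calculated against vehicle-only controls. The compound was applied to a strain engineered with DNA damage repair alterations.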
# [7] = at 5.0 µM (retest, dose inferred, filed as 0.5)
# [8] = at 50.0 µM (retest, dose inferred, filed as 5.0)
SMILES,"growth inhibition [1, 7]","growth inhibition [1, 8]",growth inhibition ([1]; at 50.0 µM),"growth inhibition [2, 7]","growth inhibition [2, 8]",growth inhibition ([2]; at 50.0 µM),"growth inhibition [3, 7]","growth inhibition [3, 8]",growth inhibition ([3]; at 50.0 µM),"growth inhibition [4, 7]","growth inhibition [4, 8]",growth inhibition ([4]; at 50.0 µM),"growth inhibition [5, 7]","growth inhibition [5, 8]",growth inhibition ([5]; at 50.0 µM),"growth inhibition [6, 7]","growth inhibition [6, 8]",growth inhibition ([6]; at 50.0 µM)
Cc1ccc(C2=CC(=O)/C(=C\C(=O)c3ccc(Cl)cc3)O2)cc1,31%,31%,74.9% (active),28%,28%,55.5%,17%,17%,71.2% (active),38%,38%,57%,22%,22%,49.5%,37%,37%,58%
O=C(/C=C/c1ccc([N+](=O)[O-])o1)N1CCN(Cc2ccccc2)CC1,38%,78% (active),75.1% (active),33%,75% (active),60%,55%,92% (active),74% (active),35%,60%,38.8%,43%,75% (active),62%,52%,91% (active),58.6%
O=C(Nc1cccc(Cl)c1)Oc1c(Br)cc(Br)cc1Br,18%,98% (active),99% (active),22%,99% (active),98.7% (active),34%,98% (active),99% (active),-4%,98% (active),94.5% (active),-7%,99% (active),97.1% (active),24%,99% (active),99.4% (active)
Nc1ccc(-c2nc3ccccc3s2)cc1,21%,96% (active),89.8% (active),2%,100% (active),91.8% (active),-3%,99% (active),88.4% (active),8%,85% (active),87.6% (active),-2%,99% (active),86.2% (active),10%,98% (active),84.6% (active)
C=C1CC(Cn2cc(C)c(=O)[nH]c2=O)(c2ccc(Cl)cc2)OC1=O (configuration not stated),-7%,82% (active),69.8%,-11%,94% (active),73.1% (active),-27%,85% (active),74.2% (active),13%,43%,65%,8%,89% (active),78.3% (active),7%,91% (active),85.3% (active)
O=C(/C(=N/O)[n+]1ccccc1)c1ccccc1,-4%,69%,73.2% (active),-3%,60%,26.8%,-9%,33%,41.7%,-6%,-7%,-10.8%,-1%,94% (active),41.8%,4%,53%,78.5% (active)
CC(C)(C)C(=O)OC12/C(=N/O)CCCCCC1c1ccccc12 (configuration not stated),-17%,88% (active),81.8% (active),6%,92% (active),86% (active),-12%,89% (active),81.2% (active),31%,96% (active),85.3% (active),-9%,93% (active),84.2% (active),14%,92% (active),80.5% (active)
Cc1cc2c(c([N+](=O)[O-])c1C)C(=O)C(Br)=C(N)C2=O,95% (active),98% (active),93.5% (active),79% (active),99% (active),97.8% (active),96% (active),17%,98.8% (active),45%,98% (active),98.3% (active),87% (active),96% (active),94% (active),93% (active),99% (active),98% (active)
O=[N+]([O-])c1ccc(/C=c2\sc3scc(-c4ccc([N+](=O)[O-])cc4)[n+]3\c2=C/c2ccc([N+](=O)[O-])cc2)cc1,99% (active),99% (active),86.9% (active),100% (active),99% (active),75.5% (active),88% (active),99% (active),97.5% (active),94% (active),99% (active),69.3%,99% (active),99% (active),54.1%,99% (active),99% (active),94.6% (active)
O=C1c2cccc(S(=O)(=O)O)c2C(=O)c2cccc([N+](=O)[O-])c21,2%,30%,31.1%,0%,31%,23%,5%,45%,16.3%,-1%,28%,-8.35%,-1%,25%,16.6%,6%,40%,69.1%
CCN(C(=O)C(F)(F)F)c1ccc2c(c1)C(=O)c1ccccc1-2,0%,34%,26.1%,1%,12%,-2.65%,-4%,87% (active),42.6%,0%,20%,-18.2%,38%,70% (active),84% (active),-1%,60%,10%
CC(C)C1=C(O)c2ccccc2C(=O)C1=O,-9%,97% (active),86.8% (active),13%,94% (active),78.7% (active),38%,97% (active),90.5% (active),-21%,86% (active),62.6%,11%,97% (active),84.3% (active),18%,98% (active),90.2% (active)
CCC(CC)C(c1ccc(O)cc1)c1ccc(O)cc1,92% (active),99% (active),99.5% (active),83% (active),100% (active),99.5% (active),88% (active),77% (active),99.6% (active),97% (active),100% (active),99.2% (active),75% (active),98% (active),99.7% (active),95% (active),100% (active),99.5% (active)
Cc1[nH]nc(-c2cccnc2)c1N=NN1CCOCC1,-4%,70% (active),64%,7%,79% (active),97.5% (active),-5%,98% (active),96% (active),-2%,80% (active),58.5%,-3%,99% (active),5.35%,-3%,77% (active),98% (active)
Cc1ccc([N+](=O)[O-])cc1Cl,-3%,-4%,-4.35%,2%,-2%,-8.45%,1%,-1%,-2.6%,-2%,-1%,93.2% (active),-3%,-4%,-3.85%,-1%,-6%,-2.45%
CC(OC(=O)Nc1cccc(Cl)c1)c1ccccc1 (configuration not stated),18%,99% (active),99.2% (active),8%,99% (active),99.5% (active),12%,99% (active),99.5% (active),7%,99% (active),99% (active),11%,99% (active),99.7% (active),11%,99% (active),99.2% (active)
C=CCSc1nc2ccccc2c(=O)n1Cc1ccco1,50%,59%,-7.25%,25%,36%,-12.2%,33%,59%,22.4%,27%,26%,-54.2%,45%,77% (active),19.4%,43%,64%,46.5%
O=C1c2ccccc2C(O)(c2ccccc2)c2c(Cl)cccc21 (configuration not stated),-1%,27%,82.6% (active),-6%,26%,90.7% (active),0%,28%,80.8% (active),1%,21%,75.2% (active),-5%,14%,80% (active),-12%,41%,96.7% (active)
Clc1ccc(C2=Nc3ccccc3SC(c3ccc(Cl)c(Cl)c3)C2)c(Cl)c1 (configuration not stated),16%,16%,64.2%,12%,12%,49.3%,1%,1%,63.3%,10%,10%,40.8%,9%,9%,70.4% (active),13%,13%,63.7%
